This is an account of results in PubChem BioAssay AID1851 (National Center for Advancing Translational Sciences (NCATS), 2009).

The structures appear in SMILES notation. Screen size: about 16,000 compounds; about 5,100 (32%) were called active. About 25% were inconclusive and are not listed. The call rests on the fitted dose curve; in most records, active means well fitted curve in the direction sought with a large enough effect; inconclusive means small, poorly fitted or top-dose-only effect, or effect the other way; inactive means no such curve, though single readings can be large or run the other way. Some of the results follow.
On the % scale 0 is the no-effect control and ±100 the full control effect.

The target of the assay is Cytochrome P450 3A4 (Homo sapiens) (UniProt P08684). The experiment in a line: Cytochrome panel assay with activity outcomes. Particulars: recombinant CYP, pro-luciferin dealkylation, luminescence, p450-cyp3a4; series mostly up to 57.1 µM.
Sequence of Cytochrome P450 3A4 (Homo sapiens) (P08684 whole entry, looked up): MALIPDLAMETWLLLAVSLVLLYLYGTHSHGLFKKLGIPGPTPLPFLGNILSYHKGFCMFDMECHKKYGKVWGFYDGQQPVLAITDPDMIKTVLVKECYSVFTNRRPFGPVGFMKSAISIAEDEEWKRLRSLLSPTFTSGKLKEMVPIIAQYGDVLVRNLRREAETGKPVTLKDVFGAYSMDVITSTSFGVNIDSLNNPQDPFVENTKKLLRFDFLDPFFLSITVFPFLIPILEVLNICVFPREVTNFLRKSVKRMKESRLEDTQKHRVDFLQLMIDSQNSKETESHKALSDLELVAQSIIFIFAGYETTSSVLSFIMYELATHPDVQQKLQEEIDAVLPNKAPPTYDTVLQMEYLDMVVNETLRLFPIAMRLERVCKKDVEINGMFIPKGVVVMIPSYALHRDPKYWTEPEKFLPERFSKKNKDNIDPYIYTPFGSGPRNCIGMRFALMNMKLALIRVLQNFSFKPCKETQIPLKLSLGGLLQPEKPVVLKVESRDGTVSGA
Consider `CCN(CC(=O)Nc1ccc2c(c1)OCCO2)C(=O)c1cccc(S(=O)(=O)N2CCOCC2)c1`, for which the activity, negative = inhibition was -20.1% [at 11.4 µM] (inactive).

As usually defined, the AC50 is the concentration at which the activity in the assay is half-maximal. For the compound `Nc1ncnc2c1ncn2[C@@H]1CCCO1`, the AC50 result was “inactive”.

On to `COc1ccc(NC(=O)N2CCCC3(CCN(C(=O)c4ccco4)CC3)C2)cc1`, for which the AC50 was 15.8 µM (active).

For the compound `CN(C)CN1C(=O)S/C(=C2/C(=O)N(CN(C)C)c3ccccc32)C1=O`, the activity, negative = inhibition was 4.92% [at 11.4 µM] (inactive).

Take `CCC(CC)C(=O)Nc1cccc(/C(C)=N/NC(=O)c2c(Br)cnn2C)c1`: the AC50 was 14.1 µM (active).

For `Cn1c(=O)c2c3c(sc2n2cnnc12)CCC3`, the activity, negative = inhibition was 10.9% [at 2.29 µM] (inactive).

For the compound `Cn1c(=S)c2[nH]c(SCc3cccnc3)nc2n(C)c1=O`, the AC50 is 3.16 µM (active).

Turning to `COc1cc(C2C(C(=O)OCCC#N)=C(C)NC3=C2S(=O)(=O)c2ccccc23)cc(OC)c1OC` (centres undefined), the AC50 was 5.01 µM (active).

Regarding `Cc1cnc(CNc2ncnc3ccc(-c4cccc(NS(C)(=O)=O)c4)cc23)cn1`, the half-maximal activity concentration (AC50) is 12.6 µM (active).

Turning to `CSc1nncn1/N=C/c1ccc2c(c1)OCO2`, the AC50 is 8.91 µM (active).

Regarding `CC(=O)COC(=O)CCc1nc2ccccc2[nH]c1=O`, the AC50 result was “inactive”.

As to `COCCCNCC(=O)c1c(N)n(Cc2ccccc2)c(=O)n(C)c1=O`, the activity, negative = inhibition was -9.63% [at 2.29 µM] (inactive).

As for `COc1ccccc1Cn1c(=S)[nH]c2cc(C(=O)N3CCN(C)CC3)ccc2c1=O`, the AC50 entry is “inactive”.

Consider `COc1ccccc1NC(=O)CN1CCN(c2ccccc2F)CC1`, for which the AC50 result is “inactive”.

As for `Cc1c(-c2c(C#N)c(N)nc3c2CCCCCC3)cnn1C`, the concentration at half-maximal activity (AC50) is 7.94 µM (active).

Turning to `Cc1c(CCO)c(=O)n(-c2ccccc2)n1S(=O)(=O)c1c(Cl)cc(Cl)cc1Cl`, the AC50 was 4.47 µM (active).

Consider `CN(C)CCNS(=O)(=O)N(C)C`, for which the activity, negative = inhibition was -13.5% [at 11.4 µM] (inactive).

Turning to `CC(C)Cn1c(-c2nn(C)cc2Cl)n[nH]c1=S`, the AC50 result was “inactive”.

As for `N#Cc1ccc(CN2CCC3(CC2)CCN(C(=O)c2cc(C(F)(F)F)cc(C(F)(F)F)c2)CC3)cc1`, the AC50 entry was “inactive”.

For `O=C(N/C(=C/c1cccs1)c1nc2ccccc2[nH]1)c1ccccc1`, the half-maximal activity concentration (AC50) was 14.1 µM (active).

For the compound `COc1ccccc1CNc1ncnc2ccc(-c3ccccc3C#N)cc12`, the AC50 was 3.98 µM (active).

Consider `Cc1cc(CC(=O)O)n(C)c1C(=O)c1ccc(Cl)cc1`, for which the AC50 entry is “inactive”.

In the case of `COc1ccc(CCNc2nc(-c3cccnc3)cs2)cc1OC`, the AC50 is 3.16 µM (active).

On to `COC(=O)C/C=C\[C@@H](C)[C@@H](/C=N\OC[C@@H](O)COCc1ccco1)OC`, for which the activity, negative = inhibition is -28.9% [at 11.4 µM] (inactive).

With `COCCn1nc2cc(C(=O)NCC34CC5CC(CC(C5)C3)C4)ccc2c1OC`, the activity, negative = inhibition is -1.55% [at 2.29 µM] (inactive).

In the case of `N[C@@H](C(=O)O)c1ccc(C(=O)O)cc1`, the AC50 result was “inactive”.

Take `O=C(c1csnn1)N1CCC2(CCN(Cc3nccs3)CC2)CC1`: the AC50 entry is “inactive”.

On to `CN1Cc2c(C(=O)OC(C)(C)C)ncn2-c2ccsc2C1=O`, for which the AC50 result is “inactive”.

Consider `N=C(N)SCCc1ccc(OCc2ccc([N+](=O)[O-])cc2)cc1`, for which the AC50 entry is “inactive”.

As to `O=C(c1ccncc1)N1CCC2(CCCN(C(c3ccccc3)c3ccccc3)C2)CC1`, the AC50 was 1 µM (active).

In the case of `O=C(O)Cc1cccnc1`, the activity, negative = inhibition was -12.2% [at 11.4 µM] (inactive).

As for `O=c1cc(CO)oc(CN2CCCC2)c1O`, the AC50 result was “inactive”.

Regarding `O=C(CC(NS(=O)(=O)c1ccc(Cl)cc1)c1ccco1)NCc1ccco1` (centres undefined), the AC50 is 14.1 µM (active).

Take `COc1ncc2ncc(=O)n(Cc3ccc(F)cc3)c2n1`: the AC50 was 10 µM (active).

In the case of `COC(=O)[C@H](CCSC)NC(=O)C/C=C\[C@@H](C)[C@@H](CO)OC`, the activity, negative = inhibition is -14.3% [at 11.4 µM] (inactive).

For the compound `CN(C)Cc1cc(O)c(O)c(CN(C)C)c1`, the activity, negative = inhibition is -13.7% [at 11.4 µM] (inactive).

`COc1ccccc1C/C(N)=N/OC(=O)c1ccc(C)c([N+](=O)[O-])c1`: the AC50 is 10 µM (active).

`O=C(NCc1ccco1)c1ccccc1NS(=O)(=O)c1ccc(Br)s1`: the activity, negative = inhibition was -21% [at 2.29 µM] (inactive).

As for `COc1ccc(C(=O)N2CCC[C@@]3(CCN(c4cccc(-c5ccccc5)c4)C3)C2)cc1`, the AC50 was 3.16 µM (active).

For the compound `CC(SCc1cn2cc(Cl)ccc2n1)C(=O)O` (centres undefined), the AC50 entry is “inactive”.

`Cc1ccc(C2CC(C(F)(F)F)n3nc(C(=O)NCCN4CCOCC4)cc3N2)cc1` (centres undefined): the AC50 was 7.94 µM (active).

Turning to `COc1ccc(/C(O)=C2/C(=O)C(=O)N(Cc3cccnc3)C2c2ccco2)cc1OC` (centres undefined), the AC50 was 14.1 µM (active).

For the compound `COc1ccccc1CN1CC[C@@]2(CCCN(S(=O)(=O)c3ccccc3)C2)C1`, the AC50 is 10 µM (active).

`COc1ccc(S(=O)(=O)N(CCc2ccccc2)CC(=O)N2CCOCC2)cc1`: the AC50 was 7.08 µM (active).

On to `CCCCNC(=O)NS(=O)(=O)c1ccc(C(=O)OC(C)C)o1`, for which the AC50 entry is “inactive”.

With `CC(C)(C)NC(=O)NC(=O)CSc1nnc2ccccn12`, the AC50 result was “inactive”.

`CC(=O)N1CCN(c2ccccc2NC(=O)COc2ccc(Br)cc2)CC1`: the AC50 is 4.47 µM (active).

On to `COC(=O)Cn1cnc(=O)c(C#N)c1/C=C/N(C)C`, for which the AC50 entry was “inactive”.

On to `CCCSc1cc(N2CCCC2)nc(-c2ccccc2)n1`, for which the AC50 entry was “inactive”.

Turning to `C[N+](C)(C)CCOC(N)=O`, the AC50 result was “inactive”.

Consider `O=C(Nc1cccc(F)c1)N1CCC2(CC1)CCN(C(=O)c1csnn1)CC2`, for which the AC50 result is “inactive”.

As to `Cc1c(Cl)cccc1NC(=O)CCC(=O)NNC(=O)c1ccco1`, the activity, negative = inhibition is 1.8% [at 2.29 µM] (inactive).

For `COc1ccc(C(=O)NN)cc1COc1ccc(Br)cc1`, the AC50 is 1.26 µM (active).

Regarding `CN(Cc1ccco1)c1ncnc2ccc(-c3cccnc3)cc12`, the half-maximal activity concentration (AC50) was 3.98 µM (active).

Take `COC(=O)[C@@H](NC(=O)Nc1ccc(C(C)=O)cc1)C(C)C`: the AC50 entry was “inactive”.

Regarding `CO[C@]1(NC(=O)Cc2cccs2)C(=O)N2C(C(=O)O)=C(COC(N)=O)CS[C@H]21`, the AC50 entry was “inactive”.

For the compound `C=CCNC(=S)N/N=C/c1ccc(OCc2ccccc2)cc1`, the AC50 result is “inactive”.

With `CCn1c(CSCc2ccc(C)cc2)nnc1SCC(=O)NCc1ccccc1`, the concentration at half-maximal activity (AC50) was 7.94 µM (active).

With `CCOC(=O)c1ccc(NC(=O)C(=O)NCC2CCCO2)cc1` (centres undefined), the AC50 result is “inactive”.

On to `CCOc1ccc(N(CC(=O)NCc2ccc(OC)cc2)S(=O)(=O)c2c(C)noc2C)cc1`, for which the AC50 was 0.631 µM (active).

Consider `c1cncc(-c2ccc3ncnc(NCCN4CCOCC4)c3c2)c1`, for which the AC50 was 12.6 µM (active).

As for `Cc1ccc(N=C/C(C(=O)C(F)(F)F)=C(\O)c2cccs2)cc1`, the AC50 is 12.6 µM (active).

Turning to `Cc1cc(C)c(C#N)c(Oc2ccc(F)cc2)n1`, the AC50 was 8.91 µM (active).

As for `COc1cccc(-c2csc(N3CCN(C(=S)Nc4ccccc4)CC3)n2)c1`, the half-maximal activity concentration (AC50) was 8.91 µM (active).

Regarding `COCOc1ccc(Br)cc1C(=O)[C@H]1O[C@H]1c1cccc(OC)c1`, the AC50 was 3.98 µM (active).

In the case of `c1cn(-c2ccnc(-c3ccc4c(c3)OCO4)n2)cn1`, the AC50 is 0.631 µM (active).

As to `CCCc1cc(=O)[nH]c(=S)[nH]1`, the activity, negative = inhibition is -10.8% [at 25.6 µM] (inactive).

With `Nc1ccc2[nH]cc(CCC(=O)O)c2c1`, the activity, negative = inhibition is -1.6% [at 11.4 µM] (inactive).

`C#CCCCO/N=C1/C[C@@H](O)[C@@H](O)[C@@H]2[C@@H]3C(=O)N(Cc4ccccc4)C(=O)[C@H]3CC[C@@H]12`: the activity, negative = inhibition is -23.2% [at 11.4 µM] (inactive).

On to `Cc1ccc(S(=O)(=O)O[C@@H]2[C@H]([C@@H]3COC(C)(C)O3)O[C@H]3OC(C)(C)O[C@@H]32)cc1`, for which the activity, negative = inhibition was -4.72% [at 11.4 µM] (inactive).

Regarding `c1ccc(CCNc2nnnn2-c2ccccc2)cc1`, the activity, negative = inhibition is -3.75% [at 2.29 µM] (inactive).

For the compound `CC(C(=O)NC1CCCC1)N(C(=O)c1snc(C(N)=O)c1N)c1ccc2c(c1)OCCO2` (centres undefined), the AC50 is 3.55 µM (active).

Regarding `CC(=O)N1CCC2(CC1)CN(Cc1ccccc1)C2`, the AC50 entry is “inactive”.

For `Cc1cc2c(nc1C)CCCN2C[C@H](O)CN1CCCc2nc(-c3ccc(Br)cc3)ccc21`, the AC50 was 3.98 µM (active).

As to `CCOC(=O)N/N=C1/C[C@@H](O)[C@@H](O)[C@@H]2[C@@H]3C(=O)N(Cc4ccccc4)C(=O)[C@H]3CC[C@@H]12`, the activity, negative = inhibition was -18.3% [at 11.4 µM] (inactive).

In the case of `CN[C@H]1[C@@H](O[C@@H]2[C@H](O[C@@H]3[C@@H](O)[C@@H](O)[C@@H](N=C(N)N)[C@@H](O)[C@@H]3N=C(N)N)O[C@H](C)[C@@]2(O)C=O)O[C@@H](CO)[C@@H](O)[C@H]1O`, the AC50 result was “inactive”.

As for `O=C(O)CN(CCN(CC(=O)O)CC(=O)O)CCN(CC(=O)O)CC(=O)O`, the AC50 result was “inactive”.

For the compound `CC(C)[C@H](NC(=O)OC(C)(C)C)[C@@H](O)CC(=O)C(C)(C)C`, the activity, negative = inhibition is -11% [at 11.4 µM] (inactive).

In the case of `Cc1cccc(NC(=S)NNC(=O)c2csc3c2CCCC3)c1`, the activity, negative = inhibition is -15.2% [at 2.29 µM] (inactive).

With `CCCCN(CC)C(=O)Cc1ccccc1OC`, the AC50 is 15.8 µM (active).

As to `C=CCNC(=O)c1ccc2nc(-c3ccccc3)c(-c3ccccc3)nc2c1`, the AC50 is 7.08 µM (active).

As for `Cc1ncc(CSC(=N)N)n1Cc1ccccc1`, the activity, negative = inhibition is 6.78% [at 11.4 µM] (inactive).

On to `O=S(=O)(c1cccc(-c2nnc(-c3ccc(Br)cc3)o2)c1)N1CCCCCC1`, for which the AC50 was 3.55 µM (active).

On to `C=CCOc1ccc(CNC(C)(C)CO)cc1OCC`, for which the AC50 result was “inactive”.

`CCc1ccc(CSc2nccn2-c2ccccc2)cc1`: the concentration at half-maximal activity (AC50) is 14.1 µM (active).

For the compound `C[C@@H]1NC(=O)C/C=C\[C@@H](C)[C@@H]2C=C[C@H](O)[C@@H](COC(=O)[C@H](C)NC(=O)C/C=C\[C@@H](C)[C@@H]3C=C[C@H](O)[C@@H](COC1=O)O3)O2`, the activity, negative = inhibition is 6.73% [at 11.4 µM] (inactive).

In the case of `CNc1nc(-c2cccnc2)nc2ccccc12`, the AC50 is 6.31 µM (active).

For the compound `O=c1c(-c2cc(F)cc(F)c2)nc2cnc(N3CCNCC3)nc2n1Cc1cccs1`, the AC50 was 10 µM (active).

`COc1ccc2[nH]cc(CCNc3nc(-c4cccnc4)nc4ccccc34)c2c1`: the AC50 is 1.58 µM (active).

Take `OC(Cc1nc2ccccc2[nH]1)c1ccccc1Cl` (centres undefined): the AC50 is 10 µM (active).

In the case of `NC(=O)C1(N2CCCCC2)CCN(C(=O)c2cccn3c(=O)c4cc(Cl)ccc4nc23)CC1`, the AC50 is 11.2 µM (active).

With `CCOc1ccc(C(C)=O)cc1N1C(=O)C2C(C1=O)C1C=CC2C12CC2` (centres undefined), the AC50 result was “inactive”.

For `COc1ccc(C(=O)n2nc(-c3ccccc3)nc2SC)cc1`, the AC50 entry was “inactive”.

Take `O=C(CN1CCN(C2CCCCC2)CC1)NCCC1=CCCCC1`: the AC50 result was “inactive”.

As for `CCOC(=O)Cc1csc(NC(=O)c2ccc(S(=O)(=O)N3CCCCC3)cc2)n1`, the AC50 entry is “inactive”.

As to `Nc1nnnn1/N=C\c1ccc(Cl)c([N+](=O)[O-])c1`, the AC50 entry is “inactive”.

Turning to `CCOc1ccc(C(=O)Nc2ccc(Cl)cn2)cc1Cl`, the AC50 result was “inactive”.

Take `CN1CCN(CC(O)c2ccccc2)CC1` (centres undefined): the AC50 result is “inactive”.

Turning to `CCCNC(=O)CSc1nc(-c2cccs2)cc(C(F)(F)F)n1`, the AC50 was 7.08 µM (active).
